According to PubChem BioAssay (EPA / NIEHS):
“And” between values parts separate entries of the source, which are not always exact repeats. Identical values can stand only once. Results filed as inconclusive are left out. The source made the active and inactive calls. How the source made its calls: active means hit-call score of the fitted dose curve at least 0.9, where 1 is the maximum; inconclusive means response in the unintended direction; inactive means score below 0.9.

experiment: TOX21_p53_BLA_p4_viability: Viability Assessment in the Tox21 HCT-116 p53 Agonism Beta-lactamase Assay, Phase 4 (AID 2283597);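 further: hits lower the luminescence signal meaning cytotoxicity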
Procedure, shortened: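 Following a 16 h exposure at 37C, the treated HCT116 wells were first read for the FRET ratio. They were then lysed with CellTiter-Glo, and ATP luminescence was recorded after 30 min at room temperature.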

Row | Compound | outcome | AC50
1 | Cc1cc(Cl)ccc1OCCCC(=O)O | inactive | –
2 | O=C(NC(=O)c1c(F)cccc1F)Nc1cc(Cl)c(Oc2ncc(C(F)(F)F)cc2Cl)c(Cl)c1 | – | 4.06 µM (active)
3 | O=c1[nH]c2ccccc2n1C1CCN(CCCC(c2ccc(F)cc2)c2ccc(F)cc2)CC1 | – | 14.6 µM (active) and 11.3 µM (active)
4 | Brc1ccc(Br)cc1 | inactive | –
